Legend:
Assay in all cases: log2 ratio of Biotin-Ahx-Ub-VS probe labelling (fragment/DMSO); higher = less target engagement (more negative = stronger competition), active = hit call of the paper (q ≤ 0.05, log2 ratio ≤ -1)
Conditions in all cases: compound concentration: 200 uM; treatment time: 3 h
USP42 = target: T1, USP42 (UniProt Q9H9J4)
T1 sequence (whole entry): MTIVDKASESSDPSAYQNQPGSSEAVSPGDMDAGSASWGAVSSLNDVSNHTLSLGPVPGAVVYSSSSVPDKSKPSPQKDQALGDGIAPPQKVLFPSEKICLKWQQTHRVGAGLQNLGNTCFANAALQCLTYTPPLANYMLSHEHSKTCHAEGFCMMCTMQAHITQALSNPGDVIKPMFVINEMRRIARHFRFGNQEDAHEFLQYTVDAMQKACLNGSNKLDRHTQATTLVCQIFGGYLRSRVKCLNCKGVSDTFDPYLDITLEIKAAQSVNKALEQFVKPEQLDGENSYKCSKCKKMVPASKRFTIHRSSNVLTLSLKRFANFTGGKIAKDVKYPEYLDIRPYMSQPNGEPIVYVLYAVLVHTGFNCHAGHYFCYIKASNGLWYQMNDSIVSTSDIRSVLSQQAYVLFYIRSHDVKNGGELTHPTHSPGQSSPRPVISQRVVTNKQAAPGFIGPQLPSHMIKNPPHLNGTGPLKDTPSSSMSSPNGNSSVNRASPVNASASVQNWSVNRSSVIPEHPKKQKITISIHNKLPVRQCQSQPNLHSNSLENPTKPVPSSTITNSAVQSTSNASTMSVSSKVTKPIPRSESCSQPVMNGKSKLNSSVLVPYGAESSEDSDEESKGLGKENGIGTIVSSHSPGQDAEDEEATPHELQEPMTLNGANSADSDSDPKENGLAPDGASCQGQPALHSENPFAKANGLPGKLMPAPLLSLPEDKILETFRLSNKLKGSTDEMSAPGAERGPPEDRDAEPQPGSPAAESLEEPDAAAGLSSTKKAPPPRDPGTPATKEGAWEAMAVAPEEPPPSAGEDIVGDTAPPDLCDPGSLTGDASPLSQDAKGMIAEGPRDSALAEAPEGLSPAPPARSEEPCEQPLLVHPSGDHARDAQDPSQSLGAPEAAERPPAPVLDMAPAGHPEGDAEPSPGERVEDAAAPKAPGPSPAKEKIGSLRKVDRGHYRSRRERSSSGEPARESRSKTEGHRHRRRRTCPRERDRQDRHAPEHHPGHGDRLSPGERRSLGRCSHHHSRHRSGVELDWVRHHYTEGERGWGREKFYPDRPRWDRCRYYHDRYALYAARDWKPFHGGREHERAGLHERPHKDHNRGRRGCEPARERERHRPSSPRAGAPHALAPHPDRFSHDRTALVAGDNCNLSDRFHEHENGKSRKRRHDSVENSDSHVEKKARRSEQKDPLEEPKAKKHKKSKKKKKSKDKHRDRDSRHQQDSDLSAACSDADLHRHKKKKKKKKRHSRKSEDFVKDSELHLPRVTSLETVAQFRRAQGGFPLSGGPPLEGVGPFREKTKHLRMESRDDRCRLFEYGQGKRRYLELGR
Method in brief: (§1)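 Global-median-normalised Spectronaut label-free quantities were compared by unpaired t-test, and values are average log2 ratios of fragment over vehicle. Only proteins with ≥2 unique peptides were used. HEK293T lysate (495 µg per sample) was treated in triplicate with fragment at 200 µM or vehicle for 3 h and then with Biotin-Ahx-Ub-VS at 0.5 µM final for 1 h. Labelled DUBs were then NeutrAvidin-enriched, digested with LysC and trypsin, and run by diaPASEF LC-MS/MS.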

USP46 = USP46 (UniProt P62068)
Method in brief: as §1

USP47 = target: T2, USP47 (UniProt Q96K76)
T2 sequence (whole entry): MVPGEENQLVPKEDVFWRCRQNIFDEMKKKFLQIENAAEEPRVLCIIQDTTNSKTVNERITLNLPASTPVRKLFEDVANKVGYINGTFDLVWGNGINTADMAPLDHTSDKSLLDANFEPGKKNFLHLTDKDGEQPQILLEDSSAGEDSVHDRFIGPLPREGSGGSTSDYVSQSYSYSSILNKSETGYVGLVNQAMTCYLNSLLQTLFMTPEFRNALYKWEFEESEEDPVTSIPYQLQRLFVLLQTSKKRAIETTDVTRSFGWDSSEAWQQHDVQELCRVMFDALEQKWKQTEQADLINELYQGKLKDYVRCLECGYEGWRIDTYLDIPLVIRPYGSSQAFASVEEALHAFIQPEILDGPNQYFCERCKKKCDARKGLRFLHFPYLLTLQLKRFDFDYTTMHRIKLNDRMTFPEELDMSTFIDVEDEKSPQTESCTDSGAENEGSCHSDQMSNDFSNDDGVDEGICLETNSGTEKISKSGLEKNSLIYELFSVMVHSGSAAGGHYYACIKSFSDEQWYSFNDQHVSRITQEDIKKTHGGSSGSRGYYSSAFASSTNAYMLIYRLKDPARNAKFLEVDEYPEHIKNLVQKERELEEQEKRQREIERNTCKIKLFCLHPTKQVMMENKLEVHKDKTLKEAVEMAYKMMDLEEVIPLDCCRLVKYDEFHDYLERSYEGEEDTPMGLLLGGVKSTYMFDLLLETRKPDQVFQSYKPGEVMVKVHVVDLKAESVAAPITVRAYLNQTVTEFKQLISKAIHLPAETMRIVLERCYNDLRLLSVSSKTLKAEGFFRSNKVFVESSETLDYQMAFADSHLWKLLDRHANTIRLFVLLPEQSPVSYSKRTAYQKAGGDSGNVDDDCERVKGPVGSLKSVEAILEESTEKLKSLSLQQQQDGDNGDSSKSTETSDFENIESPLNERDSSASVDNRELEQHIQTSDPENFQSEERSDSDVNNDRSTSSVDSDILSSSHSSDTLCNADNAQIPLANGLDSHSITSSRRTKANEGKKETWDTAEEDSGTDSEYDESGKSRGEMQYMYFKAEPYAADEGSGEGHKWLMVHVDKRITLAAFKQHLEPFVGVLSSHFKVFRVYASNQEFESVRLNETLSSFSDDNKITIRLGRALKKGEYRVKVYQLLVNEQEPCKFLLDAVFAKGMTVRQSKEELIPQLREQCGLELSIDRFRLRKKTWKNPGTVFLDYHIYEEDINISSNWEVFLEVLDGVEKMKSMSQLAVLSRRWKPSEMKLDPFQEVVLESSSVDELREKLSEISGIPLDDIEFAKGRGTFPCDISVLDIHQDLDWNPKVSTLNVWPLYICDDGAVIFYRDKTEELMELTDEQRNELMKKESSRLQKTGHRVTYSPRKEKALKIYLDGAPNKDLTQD
Method in brief: as §1

USP48 = target: T3, USP48 (UniProt Q86UV5)
T3 sequence (whole entry): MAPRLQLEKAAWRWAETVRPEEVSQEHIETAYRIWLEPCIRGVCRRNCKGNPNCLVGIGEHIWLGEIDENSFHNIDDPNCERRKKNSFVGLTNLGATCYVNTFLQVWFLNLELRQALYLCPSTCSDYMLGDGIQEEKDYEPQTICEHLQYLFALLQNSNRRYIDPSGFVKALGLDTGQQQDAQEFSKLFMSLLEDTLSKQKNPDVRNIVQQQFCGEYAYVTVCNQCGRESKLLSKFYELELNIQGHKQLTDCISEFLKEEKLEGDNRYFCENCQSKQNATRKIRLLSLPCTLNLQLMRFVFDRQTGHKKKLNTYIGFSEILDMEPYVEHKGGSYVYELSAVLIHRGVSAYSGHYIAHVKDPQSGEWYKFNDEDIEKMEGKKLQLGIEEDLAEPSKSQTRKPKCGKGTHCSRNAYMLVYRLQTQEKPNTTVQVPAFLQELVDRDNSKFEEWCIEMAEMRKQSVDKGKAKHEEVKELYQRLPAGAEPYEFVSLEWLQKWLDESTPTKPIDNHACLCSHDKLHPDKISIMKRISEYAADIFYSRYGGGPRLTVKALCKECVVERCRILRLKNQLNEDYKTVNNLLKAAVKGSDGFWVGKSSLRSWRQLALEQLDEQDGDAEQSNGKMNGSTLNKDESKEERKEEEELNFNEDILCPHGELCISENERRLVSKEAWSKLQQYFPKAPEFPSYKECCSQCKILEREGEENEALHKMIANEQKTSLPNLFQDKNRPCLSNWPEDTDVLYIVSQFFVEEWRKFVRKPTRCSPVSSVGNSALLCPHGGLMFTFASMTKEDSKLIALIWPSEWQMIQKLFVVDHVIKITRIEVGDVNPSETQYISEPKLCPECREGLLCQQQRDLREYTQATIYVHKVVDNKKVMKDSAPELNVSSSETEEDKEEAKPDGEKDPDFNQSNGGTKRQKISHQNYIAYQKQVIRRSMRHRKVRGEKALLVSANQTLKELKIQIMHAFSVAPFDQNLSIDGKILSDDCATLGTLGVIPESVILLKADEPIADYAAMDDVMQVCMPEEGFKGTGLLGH
Method in brief: as §1

USP5 = target: T4, USP5 (UniProt P45974)
T4 sequence (whole entry): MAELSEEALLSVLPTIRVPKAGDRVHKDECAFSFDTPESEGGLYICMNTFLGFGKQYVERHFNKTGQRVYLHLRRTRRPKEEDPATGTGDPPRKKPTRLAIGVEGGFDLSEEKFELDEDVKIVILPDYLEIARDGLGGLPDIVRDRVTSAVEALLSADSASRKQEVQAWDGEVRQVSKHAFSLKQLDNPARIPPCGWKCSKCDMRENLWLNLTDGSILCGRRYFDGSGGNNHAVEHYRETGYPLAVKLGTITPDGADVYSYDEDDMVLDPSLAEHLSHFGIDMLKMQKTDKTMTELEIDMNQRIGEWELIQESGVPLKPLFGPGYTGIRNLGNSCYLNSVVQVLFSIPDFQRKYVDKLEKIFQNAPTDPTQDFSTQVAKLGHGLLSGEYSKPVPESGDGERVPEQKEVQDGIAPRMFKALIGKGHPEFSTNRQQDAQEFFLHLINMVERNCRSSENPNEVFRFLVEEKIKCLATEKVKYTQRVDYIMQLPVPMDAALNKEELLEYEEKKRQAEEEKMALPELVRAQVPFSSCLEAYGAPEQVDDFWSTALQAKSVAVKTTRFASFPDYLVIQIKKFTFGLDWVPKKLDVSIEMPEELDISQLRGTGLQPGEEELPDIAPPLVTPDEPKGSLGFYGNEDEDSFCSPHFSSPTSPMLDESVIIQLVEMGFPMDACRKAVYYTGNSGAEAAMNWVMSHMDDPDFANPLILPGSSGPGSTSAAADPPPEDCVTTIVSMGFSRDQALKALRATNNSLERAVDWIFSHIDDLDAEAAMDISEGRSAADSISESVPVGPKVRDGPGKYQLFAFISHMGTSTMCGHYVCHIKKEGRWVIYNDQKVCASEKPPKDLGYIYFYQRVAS
Method in brief: as §1

USP54 = USP54 (UniProt Q70EL1)
Method in brief: as §1

USP7 = USP7 (UniProt Q93009)
Method in brief: as §1

USP8 = target: T5, USP8 (UniProt P40818)
T5 sequence (whole entry): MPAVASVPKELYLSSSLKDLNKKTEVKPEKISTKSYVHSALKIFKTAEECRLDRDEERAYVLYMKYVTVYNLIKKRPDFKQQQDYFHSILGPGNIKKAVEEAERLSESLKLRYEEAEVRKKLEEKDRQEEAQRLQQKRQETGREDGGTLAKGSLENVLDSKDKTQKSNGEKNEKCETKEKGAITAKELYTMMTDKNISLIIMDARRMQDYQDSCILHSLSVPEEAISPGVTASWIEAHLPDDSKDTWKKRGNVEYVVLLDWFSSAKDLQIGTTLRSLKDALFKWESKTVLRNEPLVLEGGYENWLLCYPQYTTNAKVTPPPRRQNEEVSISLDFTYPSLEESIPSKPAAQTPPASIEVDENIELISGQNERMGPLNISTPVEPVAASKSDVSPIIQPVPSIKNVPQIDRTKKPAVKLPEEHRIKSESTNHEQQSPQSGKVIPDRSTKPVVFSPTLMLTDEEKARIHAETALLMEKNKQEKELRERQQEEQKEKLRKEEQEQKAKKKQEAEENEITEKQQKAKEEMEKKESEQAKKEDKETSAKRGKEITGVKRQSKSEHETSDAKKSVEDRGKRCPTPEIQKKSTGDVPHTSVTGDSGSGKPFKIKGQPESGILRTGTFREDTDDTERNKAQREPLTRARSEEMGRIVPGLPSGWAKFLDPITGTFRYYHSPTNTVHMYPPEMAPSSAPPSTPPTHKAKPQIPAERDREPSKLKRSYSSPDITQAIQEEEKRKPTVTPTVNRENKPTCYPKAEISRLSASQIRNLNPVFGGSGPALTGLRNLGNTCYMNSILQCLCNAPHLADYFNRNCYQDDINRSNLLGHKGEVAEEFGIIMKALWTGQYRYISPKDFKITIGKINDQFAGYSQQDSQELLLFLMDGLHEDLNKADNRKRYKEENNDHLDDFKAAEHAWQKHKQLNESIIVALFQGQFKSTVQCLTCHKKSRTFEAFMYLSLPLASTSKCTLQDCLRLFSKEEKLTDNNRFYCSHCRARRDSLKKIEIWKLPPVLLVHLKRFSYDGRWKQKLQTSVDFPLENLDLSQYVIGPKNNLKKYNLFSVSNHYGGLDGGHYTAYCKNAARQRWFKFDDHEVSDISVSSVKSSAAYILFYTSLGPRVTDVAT
Method in brief: as §1

USP9X = USP9X (UniProt Q93008)
Method in brief: as §1

UniProt O00487 = target: UniProt O00487
Method in brief: as §1

Measured: log2 ratio of Biotin-Ahx-Ub-VS probe labelling

Sequence of USP46 (P62068 whole entry): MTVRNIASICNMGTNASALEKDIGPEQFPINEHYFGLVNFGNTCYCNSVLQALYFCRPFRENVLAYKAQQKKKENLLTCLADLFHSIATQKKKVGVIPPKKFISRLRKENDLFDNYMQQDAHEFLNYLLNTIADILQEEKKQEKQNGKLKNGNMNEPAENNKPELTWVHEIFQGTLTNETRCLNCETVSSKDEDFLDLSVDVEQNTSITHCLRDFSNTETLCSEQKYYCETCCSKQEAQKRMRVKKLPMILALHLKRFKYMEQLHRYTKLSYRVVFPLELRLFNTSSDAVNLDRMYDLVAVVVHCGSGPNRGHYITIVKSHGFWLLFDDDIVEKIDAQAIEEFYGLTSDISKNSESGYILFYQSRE
Sequence of UniProt O00487 (O00487 whole entry): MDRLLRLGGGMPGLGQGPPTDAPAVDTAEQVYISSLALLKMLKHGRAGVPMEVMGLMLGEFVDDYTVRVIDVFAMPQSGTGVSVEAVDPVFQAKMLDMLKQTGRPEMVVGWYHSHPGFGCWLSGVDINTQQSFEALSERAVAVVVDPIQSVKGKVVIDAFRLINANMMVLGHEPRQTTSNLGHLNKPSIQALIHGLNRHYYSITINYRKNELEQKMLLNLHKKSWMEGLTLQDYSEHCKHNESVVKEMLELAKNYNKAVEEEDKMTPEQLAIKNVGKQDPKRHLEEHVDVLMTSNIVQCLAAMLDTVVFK
Sequence of USP9X (Q93008 whole entry): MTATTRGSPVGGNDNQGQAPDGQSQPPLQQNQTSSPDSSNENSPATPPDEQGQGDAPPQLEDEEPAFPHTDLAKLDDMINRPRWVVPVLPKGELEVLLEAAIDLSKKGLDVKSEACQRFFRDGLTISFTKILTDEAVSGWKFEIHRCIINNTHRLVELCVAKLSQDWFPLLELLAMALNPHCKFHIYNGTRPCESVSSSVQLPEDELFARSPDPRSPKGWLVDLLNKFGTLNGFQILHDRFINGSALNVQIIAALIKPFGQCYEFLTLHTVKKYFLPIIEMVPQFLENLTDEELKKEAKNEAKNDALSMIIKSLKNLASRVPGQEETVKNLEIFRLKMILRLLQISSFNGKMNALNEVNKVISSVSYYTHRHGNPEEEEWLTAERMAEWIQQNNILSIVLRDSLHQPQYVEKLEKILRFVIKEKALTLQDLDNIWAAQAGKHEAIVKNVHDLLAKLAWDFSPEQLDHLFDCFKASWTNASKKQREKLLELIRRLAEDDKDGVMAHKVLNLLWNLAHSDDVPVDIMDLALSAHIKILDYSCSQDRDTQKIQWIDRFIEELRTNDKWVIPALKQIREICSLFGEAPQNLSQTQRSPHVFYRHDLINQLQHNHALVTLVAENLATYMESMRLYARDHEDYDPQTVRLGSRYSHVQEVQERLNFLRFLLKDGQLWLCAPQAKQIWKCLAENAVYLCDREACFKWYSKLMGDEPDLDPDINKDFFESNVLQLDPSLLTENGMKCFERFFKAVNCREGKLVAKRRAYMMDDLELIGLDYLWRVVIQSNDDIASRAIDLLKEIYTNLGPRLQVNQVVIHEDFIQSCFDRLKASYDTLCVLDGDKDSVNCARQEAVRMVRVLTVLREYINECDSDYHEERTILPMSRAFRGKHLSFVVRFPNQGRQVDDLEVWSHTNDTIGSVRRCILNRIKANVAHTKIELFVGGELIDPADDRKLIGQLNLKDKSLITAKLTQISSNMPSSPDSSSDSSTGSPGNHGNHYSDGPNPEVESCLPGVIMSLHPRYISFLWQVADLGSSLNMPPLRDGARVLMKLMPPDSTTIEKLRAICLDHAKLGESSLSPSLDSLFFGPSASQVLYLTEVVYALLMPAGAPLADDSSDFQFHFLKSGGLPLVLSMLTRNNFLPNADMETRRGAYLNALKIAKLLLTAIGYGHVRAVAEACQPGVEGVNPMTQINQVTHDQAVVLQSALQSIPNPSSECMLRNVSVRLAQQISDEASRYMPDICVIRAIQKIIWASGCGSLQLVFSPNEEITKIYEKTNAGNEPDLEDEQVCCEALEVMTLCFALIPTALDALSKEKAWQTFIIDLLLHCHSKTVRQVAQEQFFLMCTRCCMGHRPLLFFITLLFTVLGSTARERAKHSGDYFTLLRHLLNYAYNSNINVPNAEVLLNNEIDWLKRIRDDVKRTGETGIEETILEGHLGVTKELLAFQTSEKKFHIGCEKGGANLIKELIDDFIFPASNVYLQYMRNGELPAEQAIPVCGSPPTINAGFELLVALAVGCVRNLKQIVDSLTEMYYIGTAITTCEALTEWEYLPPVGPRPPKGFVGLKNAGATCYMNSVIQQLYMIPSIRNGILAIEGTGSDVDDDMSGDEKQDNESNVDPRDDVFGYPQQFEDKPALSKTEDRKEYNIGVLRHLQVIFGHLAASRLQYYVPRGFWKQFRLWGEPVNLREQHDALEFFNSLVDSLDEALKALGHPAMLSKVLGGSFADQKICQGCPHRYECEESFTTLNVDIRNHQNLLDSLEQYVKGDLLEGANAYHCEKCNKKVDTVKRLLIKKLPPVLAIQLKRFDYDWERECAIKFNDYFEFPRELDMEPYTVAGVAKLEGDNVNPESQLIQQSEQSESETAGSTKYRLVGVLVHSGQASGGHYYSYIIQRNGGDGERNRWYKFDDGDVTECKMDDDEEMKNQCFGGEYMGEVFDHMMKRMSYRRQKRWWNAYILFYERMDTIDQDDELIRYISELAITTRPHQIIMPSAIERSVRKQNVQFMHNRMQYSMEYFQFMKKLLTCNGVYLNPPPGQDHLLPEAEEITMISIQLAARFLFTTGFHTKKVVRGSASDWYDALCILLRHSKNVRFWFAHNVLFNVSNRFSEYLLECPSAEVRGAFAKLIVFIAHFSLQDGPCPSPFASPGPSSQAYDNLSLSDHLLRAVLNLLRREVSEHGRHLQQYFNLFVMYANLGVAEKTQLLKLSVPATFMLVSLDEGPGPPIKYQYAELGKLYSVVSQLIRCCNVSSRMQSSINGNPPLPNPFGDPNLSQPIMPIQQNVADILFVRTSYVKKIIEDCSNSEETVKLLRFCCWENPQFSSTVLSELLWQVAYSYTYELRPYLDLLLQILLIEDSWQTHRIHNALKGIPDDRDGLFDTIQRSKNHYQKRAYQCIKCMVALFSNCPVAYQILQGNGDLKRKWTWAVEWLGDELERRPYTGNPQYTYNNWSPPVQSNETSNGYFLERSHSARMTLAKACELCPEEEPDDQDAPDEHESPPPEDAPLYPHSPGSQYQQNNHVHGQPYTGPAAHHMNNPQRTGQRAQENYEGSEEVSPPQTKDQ
Sequence of USP54 (Q70EL1 whole entry): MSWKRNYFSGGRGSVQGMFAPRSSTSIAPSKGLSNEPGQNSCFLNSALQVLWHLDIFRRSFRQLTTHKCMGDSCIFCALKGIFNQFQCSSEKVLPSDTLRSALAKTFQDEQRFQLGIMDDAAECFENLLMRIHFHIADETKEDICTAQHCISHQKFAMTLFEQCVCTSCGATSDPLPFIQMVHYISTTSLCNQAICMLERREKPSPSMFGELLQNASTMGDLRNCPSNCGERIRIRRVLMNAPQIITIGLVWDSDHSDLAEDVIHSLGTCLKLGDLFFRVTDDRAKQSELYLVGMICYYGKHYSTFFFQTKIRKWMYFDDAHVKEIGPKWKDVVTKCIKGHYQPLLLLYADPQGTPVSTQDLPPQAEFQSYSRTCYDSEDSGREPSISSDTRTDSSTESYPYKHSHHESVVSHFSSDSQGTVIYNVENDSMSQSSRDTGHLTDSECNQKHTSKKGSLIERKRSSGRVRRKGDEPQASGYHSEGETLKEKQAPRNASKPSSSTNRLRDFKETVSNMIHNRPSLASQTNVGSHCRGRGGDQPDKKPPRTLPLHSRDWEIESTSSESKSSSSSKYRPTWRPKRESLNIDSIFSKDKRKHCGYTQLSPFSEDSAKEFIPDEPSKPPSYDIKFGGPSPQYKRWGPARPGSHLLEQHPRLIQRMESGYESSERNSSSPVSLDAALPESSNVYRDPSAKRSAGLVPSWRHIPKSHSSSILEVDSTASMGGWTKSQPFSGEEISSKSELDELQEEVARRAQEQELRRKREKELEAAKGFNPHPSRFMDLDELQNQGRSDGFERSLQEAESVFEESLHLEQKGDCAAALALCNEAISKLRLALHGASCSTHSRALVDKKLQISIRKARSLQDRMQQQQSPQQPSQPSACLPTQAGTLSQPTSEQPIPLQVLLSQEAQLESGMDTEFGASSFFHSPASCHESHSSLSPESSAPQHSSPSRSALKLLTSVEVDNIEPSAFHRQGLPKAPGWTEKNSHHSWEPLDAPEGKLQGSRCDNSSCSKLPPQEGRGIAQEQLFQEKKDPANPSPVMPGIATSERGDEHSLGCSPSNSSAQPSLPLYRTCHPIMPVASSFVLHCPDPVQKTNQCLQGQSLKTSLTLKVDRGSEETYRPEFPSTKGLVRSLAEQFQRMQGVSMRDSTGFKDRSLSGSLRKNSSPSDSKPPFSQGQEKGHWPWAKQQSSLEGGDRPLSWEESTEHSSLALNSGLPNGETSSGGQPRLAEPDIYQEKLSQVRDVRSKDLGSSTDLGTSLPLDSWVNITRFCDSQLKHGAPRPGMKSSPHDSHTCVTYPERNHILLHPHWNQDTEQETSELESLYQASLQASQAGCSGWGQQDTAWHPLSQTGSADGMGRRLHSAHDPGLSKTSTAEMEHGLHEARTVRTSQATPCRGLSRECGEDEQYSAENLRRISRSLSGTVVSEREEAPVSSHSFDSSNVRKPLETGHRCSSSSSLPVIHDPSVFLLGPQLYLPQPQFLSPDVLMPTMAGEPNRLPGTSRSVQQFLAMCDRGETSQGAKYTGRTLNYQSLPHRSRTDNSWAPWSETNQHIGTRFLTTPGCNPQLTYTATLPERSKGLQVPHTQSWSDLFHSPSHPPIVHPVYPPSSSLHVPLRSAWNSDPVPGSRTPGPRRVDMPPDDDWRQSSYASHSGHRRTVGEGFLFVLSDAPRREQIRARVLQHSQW

O=C(CCl)N1CCc2ccccc2C(O)C1 (stereo not given)
inactive: USP42 0.325 | USP46 -0.184 | USP47 0.0442 | USP48 -0.682 | USP5 -0.103 | USP54 0.265 | USP7 -0.687 | USP8 -0.372 | USP9X -0.333 | UniProt O00487 -0.0272

O=C(CCl)N1CCOC(CCc2ccccc2)C1 (stereo not given)
inactive: USP42 0.335 | USP46 -0.509 | USP47 -1.03 | USP48 -0.472 | USP5 -0.132 | USP54 0.433 | USP7 -0.763 | USP8 -0.555 | USP9X -0.43 | UniProt O00487 -0.235

Cc1c(NC(=O)CCl)c(=O)n(-c2ccccc2)n1C
inactive: USP42 0.238 | USP46 0.0574 | USP47 -0.882 | USP48 -0.0273 | USP5 -0.287 | USP54 0.0174 | USP7 -0.431 | USP8 0.0124 | USP9X 0.00112 | UniProt O00487 -0.111

From the supplement of paper PMC11732987, “Enantioselective OTUD7B fragment discovery through chemoproteomics screening and high-throughput optimisation” (Communications Chemistry, 2025)
